Screening results (PubChem)
SW480 rerep: induces DNA re-replication in SW480 colon adenocarcinoma cells; 1.8% of 340,000 active; SW480 DNA re-replication, Hoechst DNA content imaging, 48 h; Potency, µM (series often up to 46.1 µM), for inactives: at the top dose re-replication activation, most hits filed as activators; also: potency is read from the fitted curve at half-maximal effect; % of control where 0% means no effect; nearly all actives have a fitted effect of over 55% in size
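Compounds, transferred as 23 nL by pin tool, were incubated with cells for 48 hr; DNA content per nucleus was then quantified by Hoechst staining and fluorescence plate imaging.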
MCF10A rerep: induces DNA re-replication in MCF 10a normal breast cells. MCF 10A DNA re-replication, Hoechst nuclear intensity, 48 h. Potency, µM (series often up to 46.1 µM), inactives show at the top dose activity, positive = re-replication, hits mostly activators. 2.9% of 350,000 active. AID 624296; also: potency is read from the fitted curve at half-maximal effect; % of control where 0% means no effect; nearly all actives have a fitted effect of over 50% in size
uPA generation: blocks generation of uPA at the cell surface. cell surface uPA generation assay, qHTS. Potency, µM (titrated, usually from 38.3 µM), for the others: at the highest dose activity change, negative = inhibition, usual class: inhibitors. AID 540303. 0.31% of 330,000 active; active = well fitted inhibition curve with a large enough effect; inconclusive = small, poorly fitted or top-dose-only effect; inactive = no such curve, though single readings can be large or run the other way; tested in mouse RAW 264.7 cells; also: potency is read from the fitted curve at half-maximal effect; % is scaled to controls: 0 for no effect and ±100 for the full control effect; nearly all actives have a fitted effect of over 55% in size
Giardia kill: kills Giardia lamblia; 0.15% of 340,000 active; activity change, % at 7.66 µM, hits read low; AID 540267; Giardia lamblia trophozoite viability; in the data active = activity change below about -80%; inconclusive = between about -30% and that limit;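 also: parasites exposed to compound for two days anaerobically before the ATP read; % is scaled to controls: 0 for no effect and ±100 for the full control effect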
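Giardia lamblia trophozoites (100 cells/well) were incubated with compounds for 48 h at 37 deg C under anaerobic conditions. Viability was read as ATP content by one-step luminescence after 15-30 min at room temperature.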
The depositor's hits bear a star; ? = inconclusive; · = not tested or not shown; [ ] = another dose, or the depositor's remark. In the library only some 4.3% were active in any assay of this set; here they are far more common. Unless noted, calls follow the shape of the dose curve; as a rule, active = well fitted activation curve with a large enough effect; inconclusive = small, poorly fitted or top-dose-only effect; inactive = no such curve, though single readings can be large or run the other way.

SMILES | SW480 rerep | MCF10A rerep | uPA generation | Giardia kill
CCC(=O)O[C@@]1(C(=O)SCF)[C@@H](C)C[C@H]2[C@@H]3C[C@@H](F)C4=CC(=O)C=C[C@@]4(C)[C@]3(F)[C@@H](O)C[C@]21C | -2%[20.6 µM] | 2%[20.6 µM] | · | ·
NC(=O)c1sc2nc3c(c(-c4cccs4)c2c1N)CCCCC3 | ? | 13µM* | 15% | -11
COc1ccccc1OCC(=O)Nc1ccc(NC(=O)COc2ccccc2OC)cc1 | -1% | 5% | 1% | 13
CN(Cc1ccc(O)cc1)C1CCCCC1 | 0% | 6% | · | 2
O=C(O)CC/C(=N\NC(=O)CNC(=O)c1ccc(F)cc1)c1ccccc1 | -8% | -4% | -7% | 18
COc1ccccc1-n1cc([C@@H]2C[C@H]3CN(c4ccccc4)C(=O)[C@]34CCCN24)cn1 | 8.2µM* | 2.6µM* | -15% | -16
COc1ccc(/C=N/OCC(=O)N=Nc2c(O)[nH]c3ccc(Br)cc23)cc1 | 1% | 24% | -2% | 27
CCOc1ccc(C(=O)Nc2ccc(NC(=O)c3ccco3)c(Cl)c2)cc1Br | -14% | 5.8µM* | · | 8
Cc1cc(CNC(=O)COC(=O)C2CC3CCCC(C2)C3=O)cc(C)c1O (configuration not stated) | 4% | -9% | 9% | 14
Cc1ccc(C2=NOC(=O)/C2=C\C=C\c2ccccc2)cc1 | ? | 5.2µM* | -1% | 4
CC(=O)N1N=C(c2ccccc2)CC1c1cn(Cc2ccccc2)c2ccccc12 (configuration not stated) | ? | 21µM* | -9% | -3
COc1cccc(-c2ccc3c(c2)C2CC3CCN2C(C)=O)c1 (configuration not stated) | 1% | -1% | 4% | 9
CCCOc1ccc(NC(=O)CC2C(=O)N(c3ccc(OCC)cc3)C(=S)N2C2CC2)cc1 (configuration not stated) | ? | 18% | 13% | 13
C=CCC[C@@H](Cc1ccc(F)cc1)C(=O)OC[C@H](Cc1c[nH]c2ccccc12)NC(=O)[C@@H](CC=C)CC(=O)N[C@H](CO)Cc1ccccc1 | 3.7µM* | 21% | -6% | 3
COC(=O)c1cc2c(ccn2-c2ccc(F)cc2)n1CC(=O)OC(C)C | -8% | 16µM* | 9% | -22
CC(=O)Oc1ccc2c3c(c(=O)oc2c1C)CCCC3 | -63% | 21µM* | 2% | 5
CSc1ccccc1C(=O)OCC(=O)Nc1ccc(N2CCOCC2)cc1 | 0% | 2% | 8% | 11
CCOC1=C/C(=C/c2c(N)n3nc(-c4ccccc4)sc3nc2=O)C=CC1=O | -7% | 26µM* | -10% | -2
CCOC(=O)c1cnc(SCC(=O)Nc2sc(C)c(C)c2C#N)nc1N | 21µM* | 0% | -2% | -2
CC(C)CN(C(=O)COC(=O)c1cc2ccccc2cc1O)c1c(N)n(Cc2ccccc2)c(=O)[nH]c1=O | -22% | ? | -11% | 3
O=C(CSc1nc(=O)n(CCCN2CCOCC2)c2c1CCC2)Nc1cccc(F)c1 | 7% | 11% | 1% | 6
O=[N+]([O-])c1ccc(S(=O)(=O)NCC(c2cccnc2)N2CCc3ccccc32)cc1 (configuration not stated) | 4% | 3% | 6% | -3
CC(C)C[C@H](NC(=O)c1[nH]cnc1C(=O)Nc1ccc(CNC(=O)OC(C)(C)C)cc1)C(=O)OC(C)(C)C | 4% | ? | ? | -3
Cc1cc(C(=O)N/N=C/c2ccc([N+](=O)[O-])s2)n[nH]1 | ? | ? | -19% | -90*
CCOC(=O)Cc1nc2ccccc2[nH]1 | 2µM* | 5µM* | · | -7
SMILES | SW480 rerep | MCF10A rerep | uPA generation | Giardia kill
CCOC(=O)c1ccc(-c2c(-c3ccc(OC)cc3)oc(=O)c3cc(OC)c(OC)cc23)cc1F | 19%[9.22 µM] | -3% | 11% | 2
COc1ccccc1C(=O)Nc1nc2ccccc2[nH]1 | 5% | -3% | -3% | -84*
O=C(c1cc(F)c(F)cc1Cl)N1CCCc2ccccc21 | -4% | ? | 1% | 2
O=S(=O)(Nc1ccc(-c2nnc(SCc3ccc(Cl)cc3)o2)cc1)c1ccccc1 | 7% | 21µM* | 0% | -5
COc1ccc2c(=O)cc(-c3ccncc3)oc2c1OC | ? | ? | -9% | -4
COc1ccccc1C(=O)/C=C/c1ccc(N2CCCCC2)c([N+](=O)[O-])c1 | 18µM* | 6.5µM* | ? | ?
CCNc1nc(NCC)nc(SCCOc2ccc(C)cc2)n1 | 8% | 21µM* | -6% | 7
COc1ccc(C2/C=C\CN(C(=O)c3ccccc3)C(Cc3ccccc3)C(=O)N2Cc2ccc(F)cc2)cc1 (configuration not stated) | · | · | · | -8
c1ccc(-c2nc(N3CCN(c4ccccc4)CC3)nc(-n3ccnc3)n2)cc1 | ? | 7.3µM* | · | -9
NS(=O)(=O)c1ccc(NC(=O)CN2CCN(S(=O)(=O)c3cccs3)CC2)cc1 | -66% | -1% | 3% | -6
C=CCc1cccc(/C=N/NC(=O)C(C)Nc2ccc(C)cc2)c1O (configuration not stated) | 16µM* | ? | -6% | 10
Cc1c2ccccc2nc2c(F)c(NCCO)c(F)c(F)c12 | ? | ? | -6% | 0
CN(C)S(=O)(=O)c1ccc(C(=O)Nc2nnc(-c3cccs3)o2)cc1 | -65% | ? | ? | -20
Cc1ccc(NC(=O)c2sc3nc(C)cc(C)c3c2N)cc1 | 19% | -5% | -2% | -13
O=C(Nc1ccccc1N1CCOCC1)c1cc(-c2ccncc2)nc2ccccc12 | 8% | 18% | 2% | -14
Fc1ccc(C2C3=C(Nc4ncnn42)c2ccccc2OC3c2ccncc2)cc1 (configuration not stated) | 16% | 23% | 1% | -9
Nc1c(-c2ccc3c(c2)OCCO3)oc2ccccc2c1=O | 21µM* | 18µM* | · | -19
CCc1ccc(S(=O)(=O)N2CC(=O)Nc3ccccc32)cc1 | ? | -6% | 1% | 2
COc1ccc(NC(=O)CCc2nnc3ccc(N4CCN(c5cccc(OC)c5)CC4)nn23)cc1 | -11% | -17% | 7% | 6
O=C1Nc2cc(C(=O)NCCCN3CCOCC3)ccc2S/C1=C/c1cccc(Cl)c1 | 15µM* | 16µM* | 15% | 10
COc1ccc(C(C)(C)C)cc1NC(=O)COC(=O)CSCc1c(C)noc1C | 3% | 3% | 1% | 50
CN(C)N1C(=O)c2c(Cl)c(Cl)c(Cl)c(Cl)c2C1=O | 6% | -2% | 3% | -16
COCCn1c(=N)c(C(=O)NCc2ccco2)cc2c(=O)n3ccccc3nc21 | ? | 10µM* | -6% | 0
Cc1ccc(C)c(CSc2nc3[nH]ncc3c(=O)[nH]2)c1 | 3.7µM* | ? | -12% | -15
CC(/C=C/C=C(\C)C(=O)O[C@@H]1O[C@H](CO[C@@H]2O[C@H](CO)[C@@H](O)[C@H](O)[C@H]2O)[C@@H](O)[C@H](O)[C@H]1O)=C\C=C\C=C(C)\C=C\C=C(/C)C(=O)O[C@@H]1O[C@H](CO[C@@H]2O[C@H](CO)[C@@H](O)[C@H](O)[C@H]2O)[C@@H](O)[C@H](O)[C@H]1O | -3% | 0% | · | ·
CN(C)CCCN(Cc1cc2cc3c(cc2[nH]c1=O)OCO3)C(=S)Nc1cccc(Cl)c1 | ? | 16µM* | -2% | 6
CC1(C)c2[nH]c3ccccc3c2C[C@@H]2C(=O)N(Cc3ccc(F)cc3)C(=O)N21 | 2% | 18µM* | -2% | 11
